# Source: PubChem BioAssay (Tox21)
# Records with an inconclusive call do not appear. Where a call stands in place of a potency, no number is given. Values without a mark were called inactive. Activity calls are given as the source filed them. Unless noted, calls come from the whole dose curve; as a rule, active = well fitted curve in the direction sought with a large enough effect in the repeat runs; inconclusive = weak or mixed curves; inactive = no such curve, though single readings can be large; an effect the other way counts as inactive or inconclusive.
# Tests used:
# [1] = tested on: thyroid hormone receptor (rat, GH3 cells); test: qHTS assay to identify small molecule agonists of the thyroid receptor (TR) signaling pathway (AID 743066; calls by dose curve); details: GH3.TRE-Luc cells, TR agonist luciferase, 24 h; series mostly up to 83.9 µM
# [2] = qHTS assay to identify small molecule antagonists of the estrogen receptor alpha (ER-alpha) signaling pathway - cell viability counter screen (AID 743074; calls by dose curve;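 note: HEK293 cells carrying ER-alpha-UAS-bla reporter stimulated with 17beta-estradiol; nearly all actives have a fitted effect of over 45% in size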); details: ERalpha-bla HEK293 viability, CellTiter-Glo luminescence, 18 h; series mostly up to 69.4 µM
# [3] = target: Estrogen receptor (Homo sapiens) (UniProt P03372); test: qHTS assay to identify small molecule agonists of the estrogen receptor alpha (ER-alpha) signaling pathway (AID 743075; calls by dose curve;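 note: HEK293 GripTite cells with ER-alpha and UAS-driven beta-lactamase reporter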); details: HEK293 ER-alpha-UAS-bla, beta-lactamase FRET ratio, 18 h; series mostly up to 70.1 µM
# Estrogen receptor (Homo sapiens), sequence (P03372 whole entry, looked up): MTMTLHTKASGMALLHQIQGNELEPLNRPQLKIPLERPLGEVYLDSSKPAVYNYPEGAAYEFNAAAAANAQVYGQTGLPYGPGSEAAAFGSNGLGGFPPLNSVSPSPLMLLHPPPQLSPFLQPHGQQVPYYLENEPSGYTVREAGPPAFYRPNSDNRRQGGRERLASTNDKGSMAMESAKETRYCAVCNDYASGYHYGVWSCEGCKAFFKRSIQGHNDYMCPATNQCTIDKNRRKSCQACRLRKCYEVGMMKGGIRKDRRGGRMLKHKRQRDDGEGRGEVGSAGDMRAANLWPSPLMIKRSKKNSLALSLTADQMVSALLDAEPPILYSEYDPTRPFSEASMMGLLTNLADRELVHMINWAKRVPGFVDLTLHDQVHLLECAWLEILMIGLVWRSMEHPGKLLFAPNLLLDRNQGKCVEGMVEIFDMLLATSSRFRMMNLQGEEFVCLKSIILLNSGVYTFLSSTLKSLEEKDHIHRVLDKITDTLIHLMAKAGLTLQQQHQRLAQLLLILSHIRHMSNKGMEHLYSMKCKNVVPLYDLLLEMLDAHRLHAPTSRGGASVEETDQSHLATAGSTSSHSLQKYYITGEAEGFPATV
# [4] = qHTS assay to identify small molecule antagonists of the estrogen receptor alpha (ER-alpha) signaling pathway using the BG1 cell line - cell viability counter screen (AID 743081); details: BG1Luc4E2 viability, CellTiter-Fluor, 22 h; series mostly up to 70.3 µM;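 note: compound given together with 17beta-estradiol as the ER stimulus; nearly all actives have a fitted effect of over 45% in size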
# [5] = target: Aromatase (Homo sapiens) (UniProt P11511); test: qHTS assay to identify aromatase inhibitors (AID 743083); details: MCF-7 aro ERE, testosterone-driven ERE luciferase, 24 h; series mostly up to 70.3 µM; note: nearly all actives have a fitted effect of over 55% in size
# Aromatase (Homo sapiens), sequence (P11511 whole entry, looked up): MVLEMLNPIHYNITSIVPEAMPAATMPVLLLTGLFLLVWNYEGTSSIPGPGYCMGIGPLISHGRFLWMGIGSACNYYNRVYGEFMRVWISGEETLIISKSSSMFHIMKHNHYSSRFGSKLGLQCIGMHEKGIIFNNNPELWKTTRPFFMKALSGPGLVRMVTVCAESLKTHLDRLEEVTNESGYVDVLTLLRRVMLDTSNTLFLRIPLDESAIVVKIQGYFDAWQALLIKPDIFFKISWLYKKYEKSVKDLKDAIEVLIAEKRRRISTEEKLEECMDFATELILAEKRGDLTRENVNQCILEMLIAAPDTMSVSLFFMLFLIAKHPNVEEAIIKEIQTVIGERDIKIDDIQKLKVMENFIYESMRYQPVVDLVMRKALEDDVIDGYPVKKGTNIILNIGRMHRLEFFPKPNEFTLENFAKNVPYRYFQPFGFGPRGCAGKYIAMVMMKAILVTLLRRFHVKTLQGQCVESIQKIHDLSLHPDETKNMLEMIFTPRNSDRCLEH
# [6] = qHTS assay to identify aromatase inhibitors - cell viability counter screen (AID 743084); details: MCF-7 aro ERE viability, CellTiter-Fluor, 24 h; series mostly up to 70.3 µM;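 note: cells stimulated with testosterone during compound exposure; nearly all actives have a fitted effect of over 55% in size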; note: potency is the fitted concentration of half-maximal effect
# [7] = target: Aryl hydrocarbon receptor (Homo sapiens) (UniProt P35869); test: qHTS assay to identify small molecule that activate the aryl hydrocarbon receptor (AhR) signaling pathway (AID 743085); details: HepG2 AhR-luc (HG2L7.5c1), luciferase, 24 h; series mostly up to 70.3 µM; note: nearly all actives have a fitted effect of over 15% in size; note: potency is the fitted concentration of half-maximal effect;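 for activation: HG2L7.5c1 human HepG2 liver cells with stably integrated DRE-driven firefly reporter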
# Aryl hydrocarbon receptor (Homo sapiens), sequence (P35869 whole entry, looked up): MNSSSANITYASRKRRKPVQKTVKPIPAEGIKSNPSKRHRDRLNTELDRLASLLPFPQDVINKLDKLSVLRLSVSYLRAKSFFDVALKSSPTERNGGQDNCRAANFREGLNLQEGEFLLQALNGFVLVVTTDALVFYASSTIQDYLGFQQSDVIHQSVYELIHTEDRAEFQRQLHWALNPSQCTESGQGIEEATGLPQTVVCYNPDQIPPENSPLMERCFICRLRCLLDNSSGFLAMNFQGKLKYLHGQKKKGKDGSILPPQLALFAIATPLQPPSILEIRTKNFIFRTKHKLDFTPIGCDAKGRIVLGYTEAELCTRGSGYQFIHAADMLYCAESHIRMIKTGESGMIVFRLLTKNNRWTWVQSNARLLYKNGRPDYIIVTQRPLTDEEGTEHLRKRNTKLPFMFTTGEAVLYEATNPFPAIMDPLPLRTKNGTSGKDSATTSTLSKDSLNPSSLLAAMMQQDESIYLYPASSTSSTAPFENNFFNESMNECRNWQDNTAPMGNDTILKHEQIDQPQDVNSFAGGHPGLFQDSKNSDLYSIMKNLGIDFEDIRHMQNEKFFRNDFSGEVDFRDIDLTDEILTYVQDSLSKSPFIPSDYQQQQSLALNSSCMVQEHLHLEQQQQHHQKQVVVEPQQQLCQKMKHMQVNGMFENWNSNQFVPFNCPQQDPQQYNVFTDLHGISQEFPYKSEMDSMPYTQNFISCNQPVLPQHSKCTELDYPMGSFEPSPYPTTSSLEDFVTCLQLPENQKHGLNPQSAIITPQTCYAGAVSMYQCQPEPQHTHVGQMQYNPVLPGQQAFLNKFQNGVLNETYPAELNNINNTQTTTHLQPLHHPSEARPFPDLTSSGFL
# Summary of the method: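 AhR agonist activity is inferred from enhanced light output of a DRE-controlled firefly luciferase reporter in HepG2 cells, measured with ONE-Glo following 24 h treatment at 37C.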
# [8] = target: Peroxisome proliferator-activated receptor gamma (Homo sapiens) (UniProt P37231); test: qHTS assay to identify small molecule antagonists of the peroxisome proliferator-activated receptor gamma (PPARg) signaling pathway (AID 743191; calls by dose curve; note: nearly all actives have a fitted effect of over 30% in size; note: potency is the fitted concentration of half-maximal effect); details: HEK293H PPARg-UAS-bla, beta-lactamase ratio, antagonist, 17 h; series mostly up to 62.6 µM
# Peroxisome proliferator-activated receptor gamma (Homo sapiens), sequence (P37231 whole entry, looked up): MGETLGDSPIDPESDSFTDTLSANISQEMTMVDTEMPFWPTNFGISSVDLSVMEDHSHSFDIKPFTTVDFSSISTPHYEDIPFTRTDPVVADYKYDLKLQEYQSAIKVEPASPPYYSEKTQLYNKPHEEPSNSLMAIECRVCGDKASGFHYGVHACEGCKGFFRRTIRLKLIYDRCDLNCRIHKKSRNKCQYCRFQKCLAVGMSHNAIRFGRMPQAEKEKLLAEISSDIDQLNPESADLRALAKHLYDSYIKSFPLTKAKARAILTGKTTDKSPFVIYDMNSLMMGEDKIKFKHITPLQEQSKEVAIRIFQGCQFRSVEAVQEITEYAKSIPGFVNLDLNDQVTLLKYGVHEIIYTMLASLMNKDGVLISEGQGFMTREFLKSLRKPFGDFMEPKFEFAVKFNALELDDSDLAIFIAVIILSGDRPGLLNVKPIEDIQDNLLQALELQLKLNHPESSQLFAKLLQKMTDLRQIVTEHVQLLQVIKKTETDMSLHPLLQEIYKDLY
# Summary of the method: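 GeneBLAzer PPARg UAS-bla HEK293H cells, 5 h post-plating, exposed to compounds 17 h at 37C. LiveBLAzer B/G FRET substrate added for 1 h at room temperature; beta-lactamase reporter read by fluorescence intensity.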
# [9] = qHTS assay to identify small molecule antagonists of the peroxisome proliferator-activated receptor gamma (PPARg) signaling pathway - cell viability counter screen (AID 743194); details: PPARg-bla HEK293H viability, CellTiter-Glo luminescence, 17 h, co-treated with 50 nM rosiglitazone; series mostly up to 62.6 µM; note: nearly all actives have a fitted effect of over 55% in size
# Summary of the method: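 Cytotoxicity counter screen in PPARg-bla HEK293H cells, same wells as reporter assay. Compounds plus 50 nM rosiglitazone (final) for 17 h at 37 C, then viability read by CellTiter-Glo luminescence.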
# [10] = qHTS assay for small molecule agonists of the antioxidant response element (ARE) signaling pathway (AID 743202; active = well fitted activation curve with a large enough effect in the signal ratio in the repeat runs, not every such curve was filed as active; the % refers to the signal ratio; note: potency is the fitted concentration of half-maximal effect); details: HepG2 ARE-bla reporter, beta-lactamase FRET, 16 h; series mostly up to 73.3 µM
# Summary of the method: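 HepG2 ARE-bla reporter line, 2,000 cells/well; 5 h preincubation 37 C/5% CO2; compound (DMSO) 16 h 37 C; B/G FRET substrate 2 h RT; fluorescence intensity.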
# [11] = qHTS assay for small molecule agonists of the antioxidant response element (ARE) signaling pathway - cell viability counter screen (AID 743203; calls by dose curve; note: nearly all actives have a fitted effect of over 55% in size); details: ARE-bla HepG2 viability, CellTiter-Glo luminescence, 16 h; series mostly up to 73.3 µM
# Summary of the method: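 Cytotoxicity was tested in parallel with the ARE reporter screen. ARE-bla HepG2 cells were exposed to compounds for 16 hrs, and viability was taken from CellTiter-Glo luminescence.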
# [12] = qHTS assay for small molecule activators of the heat shock response signaling pathway - cell viability counter screen (AID 743209); details: HSE-bla HeLa viability, CellTiter-Glo luminescence, 5 h; series mostly up to 62.6 µM; note: nearly all actives have a fitted effect of over 50% in size
# Summary of the method: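 Cytotoxicity counter screen run in parallel with the HSE beta-lactamase reporter, using the same wells. HeLa HSE-bla cells received compound for 5 h at 37 C; ATP-based CellTiter-Glo luminescence was measured after 30 min at room temperature.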
# [13] = qHTS assay for small molecule activators of the heat shock response signaling pathway (AID 743210; active = well fitted activation curve with a large enough effect in the signal ratio in the repeat runs, with a control signal flat, not every such curve was filed as active; the % refers to the signal ratio;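 note: HeLa cells with beta-lactamase reporter driven by heat shock elements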); details: HeLa HSE-bla reporter, beta-lactamase ratio, 5 h; series mostly up to 62.6 µM
# Summary of the method: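 Beta-lactamase reporter read-out: FRET substrate fluorescence after 2.5 h at RT, following 5 h compound treatment at 37 C of HeLa cells carrying HSE-driven bla reporter; quantitative HTS format.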
# [14] = qHTS assay to identify small molecule antagonists of the thyroid receptor (TR) signaling pathway (AID 743065); details: GH3.TRE-Luc, T3-stimulated luciferase inhibition, 23.5 h; series mostly up to 70.3 µM; note: nearly all actives have a fitted effect of over 55% in size
# Summary of the method: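 GH3.TRE-Luc rat pituitary cells (two TREs driving luciferase) were dosed with compound, then stimulated with 1 nM T3 (final) for 23.5 h at 37 C. ONE-Glo luminescence was the read-out, with CellTiter-Fluor fluorescence as the cytotoxicity counter-screen.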
# [15] = qHTS assay to identify small molecule that activate the aryl hydrocarbon receptor (AhR) signaling pathway - cell viability counter screen (AID 743086); details: HepG2-AhR-luc viability, CellTiter-Fluor, 24 h; series mostly up to 70.3 µM; note: nearly all actives have a fitted effect of over 45% in size; note: potency is the fitted concentration of half-maximal effect
# Summary of the method: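 HepG2-AhR-luc (HG2L7.5c1) cells, 4000/well, treated 24 h at 37 C with compound; viability measured as CellTiter-Fluor fluorescence after 30 min in the same wells as the luciferase read.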
# [16] = target: Peroxisome proliferator-activated receptor gamma (Homo sapiens) (UniProt P37231); test: qHTS assay to identify small molecule agonists of the peroxisome proliferator-activated receptor gamma (PPARg) signaling pathway (AID 743094; active = well fitted activation curve with a large enough effect in the signal ratio in the repeat runs, not every such curve was filed as active; the % refers to the signal ratio); details: HEK293H PPARg-UAS-bla, beta-lactamase FRET ratio, 17 h; series mostly up to 57 µM
# Summary of the method: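 Cells from the PPARg UAS-bla HEK293H line are plated and incubated 5 h at 37C. Compounds in DMSO are pinned in and left 17 h at 37C. LiveBLAzer B/G substrate is then added for 1 h at room temperature before fluorescence is measured.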
# [17] = target: Estrogen receptor (Homo sapiens) (UniProt P03372); test: qHTS assay to identify small molecule agonists of the estrogen receptor alpha (ER-alpha) signaling pathway using the BG1 cell line (AID 743079); details: BG1Luc4E2 cells, ERE-luciferase agonist, 22 h; series mostly up to 70.3 µM; note: nearly all actives have a fitted effect of over 20% in size
# [18] = qHTS assay to identify small molecule antagonists of the estrogen receptor alpha (ER-alpha) signaling pathway using the BG1 cell line (AID 743080; calls by dose curve;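 note: BG1 cells stimulated with 17beta-estradiol alongside compound; nearly all actives have a fitted effect of over 25% in size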); details: BG1Luc4E2 ERE-luciferase antagonist mode, luminescence; series mostly up to 70.3 µM
# Summary of the method: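 Luciferase inhibition measured with ONE-Glo after 30 min at RT in BG1Luc4E2 cells given test compounds and 17beta-estradiol for 21.5 h at 37 C; CellTiter-Fluor viability read in the same wells beforehand.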
# [19] = target: Estrogen receptor (Homo sapiens) (UniProt P03372); test: qHTS assay to identify small molecule antagonists of the estrogen receptor alpha (ER-alpha) signaling pathway (AID 743069; active = well fitted curve in the direction sought with a large enough effect in the signal ratio in the repeat runs, not every such curve was filed as active; the % refers to the signal ratio); details: HEK293 ER-alpha-UAS-bla, beta-lactamase ratio, antagonist mode; series mostly up to 69.4 µM
# Summary of the method: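 Beta-lactamase FRET fluorescence is read after 2 hr at room temperature with LiveBLAzer B/G substrate. Before that, ER-alpha-bla HEK293 cells sit 4 hr after plating, then receive compound plus 17beta-estradiol and incubate 18 hr at 37C.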
Structure (SMILES),outcome [1],outcome [2],outcome [3],outcome [4],Potency [5],Potency [6],Potency [7],Potency [8],outcome [9],Potency [10],outcome [11],outcome [12],outcome [13],Potency [14],Potency [15],outcome [16],Potency [17],Potency [18],outcome [19]
CCCN1C[C@H](CSC)C[C@@H]2c3cccc4[nH]cc(c34)C[C@H]21,inactive,inactive,inactive,inactive,inactive,inactive,inactive,inactive,inactive,inactive,inactive,inactive,inactive,,,,,,
C=C(C)C(=O)OCCN(CC)CC,inactive,inactive,,inactive,inactive,inactive,inactive,,inactive,inactive,,,inactive,inactive,inactive,inactive,,,
COc1ccc2nc(SCc3ncc(C)c(OC)c3C)[nH]c2c1,,,,,,,,inactive,inactive,inactive,inactive,inactive,,,,,,,
CNS(=O)(=O)CCc1ccc2[nH]cc(C3CCN(C)CC3)c2c1,inactive,,inactive,inactive,inactive,inactive,inactive,,inactive,inactive,inactive,inactive,,inactive,,,inactive,inactive,
COC(=O)c1ccccc1C(=O)c1ccc(OCCN2CCCCC2)cc1,inactive,inactive,inactive,inactive,inactive,inactive,inactive,,inactive,inactive,inactive,inactive,inactive,,inactive,inactive,inactive,inactive,
Cc1[nH]cnc1-c1ccc(Cl)cc1,,,,,,,,inactive,inactive,inactive,inactive,inactive,inactive,,,,,,
CC(N)C(=O)OC(C)(C)Cc1ccc(Cl)cc1 (configuration not stated),inactive,inactive,inactive,inactive,inactive,inactive,inactive,inactive,inactive,inactive,inactive,inactive,inactive,,inactive,inactive,inactive,inactive,
O=Cc1ccc(Cl)c(Cl)c1,inactive,inactive,,inactive,inactive,inactive,,inactive,inactive,inactive,inactive,inactive,inactive,inactive,,,,,
CC(C)OC(=O)CCCCC(=O)OC(C)C,inactive,inactive,inactive,inactive,,inactive,54.6 µM (active),,inactive,30.7 µM (active),,inactive,inactive,,inactive,inactive,inactive,inactive,
CCCCNC1CC(C)(C)NC(C)(C)C1,inactive,inactive,inactive,,inactive,inactive,inactive,inactive,,inactive,inactive,inactive,inactive,,inactive,inactive,inactive,inactive,
COc1cc(N)ccc1C,inactive,inactive,,inactive,,,,,,,inactive,inactive,inactive,inactive,,,,,
NS(=O)(=O)c1cc2c(cc1Cl)CN(C1CCCCC1)C2=O,,,,,,,,inactive,inactive,inactive,inactive,inactive,,,,,,,
Nc1ccc([N+](=O)[O-])c(N)c1,inactive,,inactive,,inactive,33.5 µM (active),inactive,inactive,inactive,inactive,,,inactive,inactive,33.5 µM (active),inactive,,inactive,inactive
COc1cc2c(cc1OC)C(=O)CC2,,,,,,,,inactive,inactive,,,inactive,inactive,,,,,,
O=C(O)c1ccc(Cl)cc1Cl,inactive,inactive,inactive,inactive,inactive,inactive,inactive,,inactive,inactive,inactive,inactive,inactive,inactive,inactive,,,inactive,
Cc1ccccc1OCC(O)CO (configuration not stated),inactive,,,inactive,inactive,inactive,inactive,inactive,inactive,inactive,inactive,,,inactive,inactive,,,,
O=C(OCC(O)CO)c1ccccc1Nc1ccnc2c(C(F)(F)F)cccc12 (configuration not stated),,,,,,,,16.8 µM (active),inactive,,inactive,,inactive,,,,,,
CC(C)(C)c1nnc(NS(=O)(=O)c2ccc(N)cc2)s1,,,,,,,,,inactive,inactive,inactive,inactive,inactive,,,,,,
Oc1ccccc1-c1nnco1,,,,,,,,,inactive,inactive,inactive,inactive,,,,,,,
Cc1cccc(OCC(O)CNC(C)(C)C)c1C (configuration not stated),,,,,,,,inactive,inactive,,inactive,inactive,inactive,,,,,,
